Data on four compounds can be found in PubChem BioAssay AID2283170 (EPA ToxCast).

Usually AC50 stands for the concentration at which the activity in the assay is half-maximal.

Inconclusive results are not listed. The source made the active and inactive calls. The calls were made as follows: active = hit-call score of the fitted dose curve at least 0.9, where 1 is the maximum; inconclusive = response in the unintended direction; inactive = score below 0.9.

human Lymphocyte-cell Factor Kinase (Lck), LCK (gene 3932), sequence (P06239 whole entry, looked up): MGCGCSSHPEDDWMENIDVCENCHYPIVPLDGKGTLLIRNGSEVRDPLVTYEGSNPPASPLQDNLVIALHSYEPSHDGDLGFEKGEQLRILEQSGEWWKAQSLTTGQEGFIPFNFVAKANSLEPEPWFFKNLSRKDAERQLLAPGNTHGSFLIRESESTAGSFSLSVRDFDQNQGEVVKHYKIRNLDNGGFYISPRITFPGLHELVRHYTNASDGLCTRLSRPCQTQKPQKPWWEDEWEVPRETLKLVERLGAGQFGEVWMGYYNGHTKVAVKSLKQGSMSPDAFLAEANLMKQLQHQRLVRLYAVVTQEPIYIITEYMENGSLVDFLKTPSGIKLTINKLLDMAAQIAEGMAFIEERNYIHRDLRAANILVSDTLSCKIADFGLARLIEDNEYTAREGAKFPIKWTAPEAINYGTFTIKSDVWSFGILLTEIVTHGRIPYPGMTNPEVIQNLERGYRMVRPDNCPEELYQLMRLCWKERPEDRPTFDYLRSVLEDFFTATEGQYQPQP

This assay concerns the target human Lymphocyte-cell Factor Kinase (Lck), LCK (gene 3932) (UniProt P06239). Put plainly: NVS_ENZ_hLck: NovaScreen (NVS) Enzymatic Assay for human Lymphocyte-cell Factor Kinase (Lck). The protocol: NVS_ENZ_hLck is a biochemical, single-readout assay that uses extracted gene-proteins in a cell-free assay. Measurements were taken 1 hour after chemical dosing in a 384-well plate.NVS_ENZ_hLck is one of one assay component(s) measured or calculated from the NVS_ENZ_hLck assay. It is designed to make measurements of enzyme activity, a form of enzyme reporter, as detected with fluorescence intensity signals by Fluorescence and electrophoretic mobility shift technology.Data from the assay component NVS_ENZ_hLck was analyzed into 1 assay endpoint. This assay endpoint, NVS_ENZ_hLck, was analyzed in the positive analysis fitting direction relative to DMSO as the negative control and baseline of activity. Using a type of enzyme reporter, loss-of-signal activity can be used to understand changes in the enzymatic activity as they relate to the gene LCK. Furthermore, this assay endpoint can be referred to as a primary readout, because this assay has produced […] where this one serves a enzymatic activity function. To generalize the intended target to other relatable targets, this assay endpoint is annotated to the kinase intended target family, where the subfamily is non-receptor tyrosine kinase.
Binding assays used specific radioligands (tritiated, iodinated) with non-radioactive competitive displacement ligands in agonist or antagonist protocols (as indicated) and various reference compounds and inhibitors to titrate specific binding to receptors and transporters. Most enzyme assays (CYPs, kinases, phosphatases, proteases, HDACs) used recombinant protein and specific substrates (fluorescence mostly, some colorimetric and radioactive) and inhibitors, followed by a biochemical separation of substrate and product. All assays for the biochemical HTS were initially run in duplicate at a single concentration (10 uM for CYP450 assays and 25 uM for all others). Assay-chemical combinations meeting a pre-defined threshold (e.g., 30% inhibition and other criteria defined below) were then run in singleton concentration-response format with maximum concentration of 20 uM for CYPs and 50 uM for all others. Each assay was run with positive and negative controls, and concurrent controls on every plate. The follow-up (secondary) screen tested active chemical-pairs in concentration series, as well as a few additional assays not tested in the primary screen, some selected negative inactives, and several cases re-run in the concentration series for confirmatory purposes.
In the case of `c1ccc(Nc2ccccc2)cc1`, the AC50 is 10.6 µM (active).
Regarding `S=C([S-])NCCNC(=S)[S-].[Mn+2]`, the compound was called inactive.
Still for that read-out and setting: as for `O=C(Nc1ccc([N+](=O)[O-])cc1Cl)c1cc(Cl)ccc1O`, the entry is “inactive”; as for `c1ccc2[nH]c(-c3cscn3)nc2c1`, “inactive”.
